# Screens: PubChem BioAssay, The Scripps Research Institute Molecular Screening Center
# Sampled rows, rich in hits. Any-hit rate of the full collection: about 3.5%.
# FBW7 activator: FBW7 E3 ligase activators, primary screen, biochemical, AlphaScreen, human; F-box/WD repeat-containing protein 7 (Homo sapiens), Q969H0; AlphaScreen FBW7–phospho-cyclin E peptide binding, activator screen; normalized activity (activation), % at 26.1 µM; 0.13% of 650,000 active; AID 1259310, 2017; in the data active = normalized activity above about 1.9%;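 also: purified mutant Fbw7 with reduced substrate affinity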
# GPR151 ag: activators of human GPR151, primary screen, cell-based, PathHunter beta-arrestin, luminescence; G-protein coupled receptor 151 (Homo sapiens), Q8TDV0; PathHunter beta-arrestin GPR151 cells; activation, % at 11.2 µM; 1% of 650,000 active; in the data active = activation above about 4.9%;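 also: 0% = median of compound wells and 100% = cells with positive control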
# MITF primary: MITF inhibitors, primary screen, biochemical, AlphaScreen, human. AlphaScreen MITF homodimerization, bead proximity signal. inhibition, % at 2.6 µM. 0.91% of 650,000 active. AID 1259374, 2018; in the data active = inhibition above about 50%;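 also: 0% = vehicle wells with protein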
# Target sequence (O75030 whole entry, looked up): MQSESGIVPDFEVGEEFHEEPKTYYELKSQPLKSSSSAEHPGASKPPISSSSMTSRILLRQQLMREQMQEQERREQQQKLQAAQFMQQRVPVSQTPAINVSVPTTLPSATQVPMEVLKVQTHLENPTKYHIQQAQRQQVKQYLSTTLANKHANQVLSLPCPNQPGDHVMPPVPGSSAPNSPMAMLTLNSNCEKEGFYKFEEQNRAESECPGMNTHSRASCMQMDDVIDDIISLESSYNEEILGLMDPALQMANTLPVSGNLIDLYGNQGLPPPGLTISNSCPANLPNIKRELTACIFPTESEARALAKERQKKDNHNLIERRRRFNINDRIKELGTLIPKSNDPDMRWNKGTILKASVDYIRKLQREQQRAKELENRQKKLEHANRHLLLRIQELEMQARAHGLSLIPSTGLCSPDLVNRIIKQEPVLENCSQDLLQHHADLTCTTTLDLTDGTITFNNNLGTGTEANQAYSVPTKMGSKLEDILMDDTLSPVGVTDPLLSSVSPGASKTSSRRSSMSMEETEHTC
# TEAD-YAP block: TEAD-YAP interaction inhibition, primary screen, TEAD-YAP interaction inhibitor project, luminescence, HEK-TIYL cells. inhibition, % at 9.12 µM. AID 1259422, 2018. 1.4% of 640,000 active. TEAD-Gal4/YAP UAS-luciferase luminescence; in the data active = inhibition above about 32%;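 also: 0% = median of test compound wells and 100% = reference inhibitor wells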
# GPR151 conf act: GPR151 activators, triplicate retest, confirmation, cell-based, PathHunter beta-arrestin, luminescence; shares compounds with GPR151 ag; GPR151 PathHunter beta-arrestin cells, 90 min; % of EA-reagent control over plate median; activation, % at 11.2 µM; 6,700 tested, under 10 active; AID 1508609, 2020;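 active = mean percent activation across replicates above the confirmation screen cutoff of 4.91%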
# GPR119 counter: GPR119 activators in beta-arrestin cells, counter-screen for GPR151 activator project, cell-based, PathHunter beta-arrestin, luminescence, triplicate. shares compounds with GPR151 ag. activation, % at 11.2 µM. 0.3% of 6,700 active. 90 min; 0 = compound-well median, 100 = enzyme-acceptor control;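 active = mean percent activation in the counterscreen above 29.09%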;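 also: counterscreen on off-target GPR119 to flag nonselective hits from the GPR151 activator screen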
# Active calls of the source: *; . = no result shown.
SMILES,FBW7 activator,GPR151 ag,MITF primary,TEAD-YAP block,GPR151 conf act,GPR119 counter
Cc1cccc(NC(=O)CSc2nc3n[nH]c(C)c3c(=N)n2-c2ccc(Br)cc2)c1,-0.4,5.8*,2.8,2.9,-0.1,5.4
C#CCN(Cc1ccco1)C(=O)CC1(c2ccccc2F)CC(=O)N(CCOC)C1=O (centres undefined),0.1,6.7*,11.2,-0.6,-0.3,-0.6
COCCn1c2c(c(=O)[nH]c1=O)C(c1ccc(Cl)cc1)C1=C(N2)c2ccccc2C1=O (centres undefined),0.0,0.0,14.2,-2.6,.,.
COC(=O)C1=NNC2C(=O)N(c3ccc(OC)cc3)C(=O)C12 (centres undefined),0.2,6.1*,17.6,8.0,0.1,7.6
CCC(CO)Nc1ccc2ncc(-c3cccc(N(C)C)c3)n2n1 (centres undefined),-0.2,6.4*,-18.1,5.3,-0.3,-4.4
COc1ccc(CNC(=O)CCCn2c(=O)[nH]c3ccccc3c2=O)cc1,-0.1,7.0*,-9.0,-3.4,-0.3,-1.7
O=S(=O)(c1ccc(F)cc1)n1nc(C(F)(F)F)c2cnccc21,0.2,5.3*,2.1,6.1,0.5,2.4
CCNC(=O)C(C)Oc1ccc(Cl)cc1C (centres undefined),0.1,5.5*,-8.4,2.1,0.5,4.5
CC(C)CC(NCC(O)Cn1c2ccccc2c2ccccc21)C(=O)O (centres undefined),0.0,1.3,-7.3,-0.5,.,.
COc1cc(/C=N/NC(=O)c2ccco2)ccc1OCc1ccc([N+](=O)[O-])cc1,1.0,-1.5,30.9,-70.6,.,.
COc1ccc(Cl)cc1C(=O)NCCCN1CCN(c2ccccc2)CC1,-0.1,2.9,6.2,-3.0,.,.
CC(=O)Nc1ccc(C(C(F)(F)F)(C(F)(F)F)C(F)(F)F)cc1[N+](=O)[O-],0.1,5.0*,2.6,-8.2,0.0,-4.7
CCn1cnc2c(Nc3ccc(C)cc3C)ncnc21,0.0,-1.2,8.6,-58.2,.,.
O=C(O)c1cccc(-n2cc(-c3cc(F)cc(F)c3)cn2)c1,0.1,7.2*,10.5,-48.5,0.0,-2.3
CC(C)CNc1nnnc2c1cnn2-c1ccccc1,0.0,9.6*,-2.9,-38.9,0.7,3.5
COc1ccc(C2C(C(C)=O)=C(O)C(=O)N2CCO)c(OC)c1 (centres undefined),-0.1,0.1,-7.0,-1.8,.,.
Cc1cnc(-c2ccc(C(=O)NC3CC3)cc2)nc1NCc1nc2ccccc2[nH]1,0.5,-0.8,6.8,9.3,.,.
CS(=O)(=O)N(CC(=O)Nc1cccc(Cl)c1Cl)c1cccc(F)c1,-0.1,5.3*,-1.3,-13.2,0.2,1.8
CN(C)CCN(C)Cc1ccc(O)c([N+](=O)[O-])c1,0.1,1.4,7.8,-16.8,.,.
CCOc1c(C)cc(S(=O)(=O)NCCCCN2CCOC(c3ccccc3)C2)cc1C (centres undefined),-0.2,11.4*,7.9,4.7,1.3,-1.0
CCN1CCN(CC(O)COc2ccc(C(C)C)c(C)c2)CC1 (centres undefined),0.0,0.2,13.1,-1.8,.,.
CC(C)n1nnnc1C(c1ccccc1F)N1CCN(c2ccccc2)CC1 (centres undefined),-0.3,6.0*,-0.9,2.4,0.5,9.7
O=C(NC1CC2(CCCC2)Oc2ccccc21)c1n[nH]c(=O)c2ccccc12 (centres undefined),1.3,0.4,2.2,-2.8,.,.
CCC1CCCCN1S(=O)(=O)c1cc(OC)c(Cl)cc1OC (centres undefined),0.0,5.6*,2.9,-1.6,-0.2,7.5
Cc1cc(N2CCN(c3ncccn3)CC2)nc2ccc(NC(=O)Cc3cccs3)cc12,0.2,5.1*,-7.2,13.5,0.7,-7.9
SMILES,FBW7 activator,GPR151 ag,MITF primary,TEAD-YAP block,GPR151 conf act,GPR119 counter
O=C(CSc1nnc(NC(=O)COc2ccccc2)s1)Nc1ccc2c(c1)OCO2,-0.1,-1.0,-0.9,-1.7,.,.
CCN1CCN(c2ncnc3sc(C(=O)Nc4cnc5ccccc5c4)c(C)c23)CC1,-0.1,5.3*,9.4,-18.1,0.0,11.9
O=C(O)CCn1c(SCc2cc(=O)n3cc(Br)ccc3n2)nc2ccsc2c1=O,0.0,1.2,1.2,2.2,.,.
O=C(NCc1ccccc1)c1ccccc1NS(=O)(=O)c1cccc([N+](=O)[O-])c1,0.1,4.9*,1.6,-2.1,1.4,12.9
CCCNc1cc(-c2ccc(OC)cc2)ncn1,-0.1,-3.7,7.6,-24.9,.,.
Cc1ccnc(NS(=O)(=O)c2cc(Cl)ccc2Cl)n1,0.0,-0.9,-11.7,-5.2,.,.
O=S(=O)(/C=C/c1ccccc1)N1CCCC(N2CCN(c3ccccc3)CC2)C1 (centres undefined),-0.2,5.6*,1.5,20.4,0.3,6.5
O=C(CSc1nnc2ccc(-c3ccc(F)cc3)nn12)NCCc1ccccc1,0.3,-1.5,-0.8,-2.8,.,.
O=C(OCc1ccccc1Cl)c1ccc(S(=O)(=O)NCc2ccco2)cc1,-0.2,0.1,-11.2,-0.1,.,.
Nc1nccc(-c2ccc3nc(C4COc5ccc(C(=O)NCc6ccccc6)cc5C4)[nH]c3c2)n1 (centres undefined),-0.1,-2.1,3.8,-4.8,.,.
C/C(=N\NC(=O)c1ccc([N+](=O)[O-])cc1Cl)c1ccc(O)cc1O,-0.1,-1.1,5.1,19.6,.,.
CCOc1ccc(C=Nc2ccc(C(C)=O)cc2)c(O)c1,-0.1,5.6*,4.8,-32.5,-1.3,-13.1
CCNC(=O)CNS(=O)(=O)c1ccc(C)cc1,-0.1,7.9*,4.2,2.4,-0.1,0.9
COCCNC(=O)C1CCN(Cc2cc(OC)ccc2OC)CC1,0.3,-1.8,34.9,7.3,.,.
CCC(CO)Nc1ccc2ncc(-c3ccc(C)cc3)n2n1 (centres undefined),-0.5,-0.4,14.4,24.5,.,.
CC(C)(C)OC(=O)NNC(=S)NCc1ccco1,0.0,0.0,4.4,9.3,.,.
CC(=O)N1N=C(c2ccc3nccnc3c2)CC1c1ccccc1 (centres undefined),0.0,5.9*,12.8,1.2,-1.7,-20.8
COc1ccc(CCNc2ncnc3c2cnn3C)cc1,0.0,-1.5,3.6,1.1,.,.
CCc1ccc(C(=O)OCC(=O)c2ccc[nH]2)cc1,0.1,-1.4,7.8,0.0,.,.
O=C(Nc1c2c(nn1-c1ccc(F)cc1)CS(=O)(=O)C2)C1(c2ccc(Cl)cc2)CCCC1,-0.2,5.1*,-15.9,-12.9,0.2,6.0
CSc1nc(N)nc(SC(C(=O)O)c2ccccc2)c1C#N (centres undefined),-0.2,8.6*,-6.3,6.9,0.4,13.4
COCCN(Cc1ccccn1)C(Cc1ccccc1)C1CCN(Cc2cnn(C)c2)CC1 (centres undefined),-0.2,-0.8,-2.0,-2.4,.,.
